Drawing on PubChem BioAssay (NCI), this text covers growth for 8 compounds.

About 83,000 compounds went through this panel and 20% of them were active in at least one assay; those are over-represented in the sample as a whole.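 Cell lines were cultured in 96-well plates, exposed to a single compound concentration, and assessed for percent growth 48 hours later.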 Values without a mark were called inactive. Active and inactive are the calls of the source. How the source made its calls: active means growth percent below 10; inactive means the rest.

Some test systems named below: HCT-15 colon; HT29 colon; SNB-75 CNS; SNB-19 CNS; U251 CNS; PC-3 prostate; SK-MEL-5 melanoma; UACC-62 melanoma; LOX IMVI melanoma; SK-MEL-28 melanoma; SK-MEL-2 melanoma; EKVX NSCLC; SN12C renal; UO-31 renal; TK-10 renal; ACHN renal; CAKI-1 renal; A498 renal; CCRF-CEM leukemia; MOLT-4 leukemia.
Experiment in all cases: NCI-60 one-dose screen, 48 h (100 = growth as untreated, 0 = no growth, -100 = all killed)
Conditions in all cases: 10 µM unless noted

On to `O=S(=O)(NCCNc1nccc(-n2cnc3ccccc32)n1)c1ccc(Cl)cc1`, for which the growth with HCT-15 colon was 96.6%; in the assay with HT29 colon, 103%; with SNB-75 CNS, 79.4%; in the assay on SNB-19 CNS, 97.7%; with U251 CNS, 102%; in the assay with PC-3 prostate, 103%. Moreover, the growth was 99.4% in the assay on SK-MEL-5 melanoma; 86.4% in the assay on UACC-62 melanoma; 93.5% with LOX IMVI melanoma; 101% in the assay on SK-MEL-28 melanoma; 109% in the assay with SK-MEL-2 melanoma; 92.2% with EKVX NSCLC. The growth in the assay with SN12C renal is 96.6%; with UO-31 renal it was 81.6%; with TK-10 renal, 101%; in the assay on ACHN renal, 96.4%; in the assay with CAKI-1 renal, 87.4%; in the assay with A498 renal, 84.8%. The growth with CCRF-CEM leukemia and with MOLT-4 leukemia was 103% in each case.
Take `N#Cc1cnc2ccc(-c3cnc(N)nc3)cc2c1N1CCc2cc(F)c(Cl)cc21`: the growth is 4.26% (active) with HCT-15 colon; 11.4% in the assay on HT29 colon; 19.1% with SNB-75 CNS; 12.2% with SNB-19 CNS; 10.3% in the assay on U251 CNS; 2.78% (active) in the assay with PC-3 prostate. The growth in the assay on SK-MEL-5 melanoma was -92.3% (active); in the assay on UACC-62 melanoma, -17.2% (active); in the assay with LOX IMVI melanoma, 2.73% (active); with SK-MEL-28 melanoma, 7.06% (active); in the assay with SK-MEL-2 melanoma, -32.5% (active); in the assay with EKVX NSCLC, -7.03% (active). The growth was 15% in the assay with SN12C renal; -6.05% (active) with UO-31 renal; -20.5% (active) with TK-10 renal; 7.59% (active) in the assay on ACHN renal; 5.2% (active) in the assay with CAKI-1 renal; -49.7% (active) in the assay with A498 renal. Besides, in the assay on CCRF-CEM leukemia, the growth is 5.74% (active).
Regarding `NC(N)=Nc1ccc(Nc2cccc(Oc3ccc(Cl)c(C(F)(F)F)c3)c2)cn1`, the growth is 42% in the assay on HCT-15 colon; 18.9% in the assay on HT29 colon; 52.7% with SNB-75 CNS; 24.3% with SNB-19 CNS; -68.8% (active) in the assay on U251 CNS; -55.8% (active) in the assay on PC-3 prostate. Moreover, the growth in the assay with SK-MEL-5 melanoma is 28.3%; in the assay on UACC-62 melanoma, 45.6%; in the assay with LOX IMVI melanoma, -97.2% (active); with SK-MEL-28 melanoma, 60.7%; with SK-MEL-2 melanoma, 74.9%; with EKVX NSCLC it was 30.5%. The growth was -71.8% (active) in the assay with SN12C renal; 56.4% with UO-31 renal; 81.7% in the assay with TK-10 renal; 55.7% in the assay with ACHN renal; 42.9% in the assay on CAKI-1 renal; 62.8% in the assay on A498 renal. In addition, the growth was -9.86% (active) with CCRF-CEM leukemia and 0.616% (active) in the assay on MOLT-4 leukemia.
In the case of `CC1=N[C@@H]2CN(C(=O)OC(C)(C)C)C[C@@H]2n2c1cc1ccccc1c2=O`, the growth was 104% in the assay on HCT-15 colon; 106% in the assay on HT29 colon; 91.7% in the assay on SNB-75 CNS; 105% in the assay with SNB-19 CNS; 106% in the assay with U251 CNS; 92% in the assay on PC-3 prostate. Further, the growth in the assay with SK-MEL-5 melanoma is 99.1%; in the assay with UACC-62 melanoma, 97.9%; in the assay with LOX IMVI melanoma, 98.2%; in the assay on SK-MEL-28 melanoma, 115%; in the assay with SK-MEL-2 melanoma it was 102%; in the assay with EKVX NSCLC, 103%. Moreover, the growth is 97.1% in the assay with SN12C renal; 74.9% in the assay on UO-31 renal; 123% in the assay with TK-10 renal; 92.6% in the assay on ACHN renal; 80.2% in the assay on CAKI-1 renal; 114% in the assay on A498 renal. Also, the growth in the assay on CCRF-CEM leukemia was 105%.
Turning to `C#Cc1nc(/C=C/C(=O)c2nccn2C)cs1`, the growth in the assay with HCT-15 colon is -72.9% (active); in the assay with HT29 colon, -38.2% (active); with SNB-75 CNS it was -3.26% (active); in the assay on SNB-19 CNS it was -79.2% (active); in the assay with U251 CNS, -74.3% (active); with PC-3 prostate, -78.9% (active). Also, the growth was -84.2% (active) in the assay on SK-MEL-5 melanoma; -84.3% (active) with UACC-62 melanoma; -81.4% (active) with LOX IMVI melanoma; -31.9% (active) in the assay on SK-MEL-28 melanoma; 18.6% with SK-MEL-2 melanoma; -59.4% (active) in the assay on EKVX NSCLC. Besides, the growth with SN12C renal was -47.2% (active); in the assay with UO-31 renal, -80.7% (active); with TK-10 renal, -18.8% (active); in the assay with ACHN renal, -94% (active); with CAKI-1 renal, -55.7% (active); in the assay on A498 renal, -88.1% (active). In the assay with CCRF-CEM leukemia, the growth is -21.6% (active).
As to `COc1cc(-c2ccc3ncnc(NCc4ccccc4)c3c2)cnc1OC`, the growth with HCT-15 colon is 68.2%; with HT29 colon, 64.5%; in the assay on SNB-75 CNS it was -17.8% (active); with SNB-19 CNS, 74.4%; with U251 CNS, 81.7%; with PC-3 prostate it was 31.7%. Further, the growth with SK-MEL-5 melanoma is 70.8%; in the assay with UACC-62 melanoma it was 47.1%; in the assay on LOX IMVI melanoma it was 41.2%; in the assay on SK-MEL-28 melanoma, 63.2%; with SK-MEL-2 melanoma, 76.5%; in the assay with EKVX NSCLC, 6.53% (active). For the same compound, the growth with SN12C renal is 27.2%; in the assay with UO-31 renal, 17.7%; in the assay on TK-10 renal, -11.7% (active); in the assay on ACHN renal, 19.9%; in the assay on CAKI-1 renal it was 6.95% (active); with A498 renal, -48.8% (active). The results for the growth in the assay on CCRF-CEM leukemia and in the assay on MOLT-4 leukemia were 54.8% and 32.1%, respectively.
`O=C1[C@@H]2Cc3c([nH]c4ccccc34)[C@H](c3c(Cl)cccc3Cl)N2C(=O)CN1C1CCN(CC2CCCCC2)CC1`: the growth was 7% (active) in the assay on HCT-15 colon; 5.63% (active) with HT29 colon; 103% with SNB-75 CNS; 71.5% in the assay on SNB-19 CNS; 42.8% in the assay with U251 CNS; 20.6% in the assay on PC-3 prostate. Moreover, the growth with SK-MEL-5 melanoma was 50.4%; in the assay on UACC-62 melanoma, 79.5%; in the assay on LOX IMVI melanoma, -81.1% (active); in the assay with SK-MEL-28 melanoma, 93.9%; in the assay with SK-MEL-2 melanoma, 105%; in the assay with EKVX NSCLC, 90.7%. Moreover, the growth was 61.4% in the assay with SN12C renal; 69.7% with UO-31 renal; 139% in the assay with TK-10 renal; 51.3% in the assay with ACHN renal; 76.7% in the assay on CAKI-1 renal; 87.1% in the assay with A498 renal.
On to `CC(=O)Nc1cccc(Nc2nc(N[C@@H](C)c3ccccc3)c3ccccc3n2)c1`, for which the growth in the assay on HCT-15 colon was 10.4%; in the assay with HT29 colon it was 4.28% (active); in the assay with SNB-75 CNS, -19.3% (active); with SNB-19 CNS, 20.6%; with U251 CNS, 14.3%; in the assay on PC-3 prostate, 21.3%. Besides, the growth in the assay on SK-MEL-5 melanoma was -5.52% (active); with UACC-62 melanoma, 28.6%; with LOX IMVI melanoma, -70.2% (active); in the assay on SK-MEL-28 melanoma, 42.3%; with SK-MEL-2 melanoma, 38.2%; with EKVX NSCLC it was 24%. The growth in the assay on SN12C renal is 33.4%; in the assay on UO-31 renal it was 19.2%; in the assay with TK-10 renal, 54.1%; in the assay with ACHN renal, 28.6%; with CAKI-1 renal, 18.5%; with A498 renal it was -33.5% (active).
